Out of some 13,000 compounds screened, about 3,200 (25%) showed an effect of 50% or more. Some of the results follow.

The subject of this assay is P. falciparum stage V gametocytes. Further details: BacTiter-Glo ATP luminescence viability of purified stage V gametocytes in 384-well plates, per cent inhibition versus DMSO. Conditions: 48 h, 5 µM; inhibitor.
Regarding `CCCN(CC1CC1)c1ncc(-c2ccccc2CNCc2ccccc2O)cn1` [TCMDC-132574], the % Inhibition (usually the drop in the measured response relative to a control, in per cent) turned out to be -10.65%.

With `Cc1sc2ncnc(Sc3nnc(N)s3)c2c1C` [TCMDC-124542], the “% Inhibition” value is given as 96.33%.

As for `CN(C)c1cc(NC(=O)Nc2ccc(SC(F)(F)F)cc2)c2ccccc2n1` [TCMDC-123994], the “% Inhibition” value was found to be 86%.

For `CCCCc1ccc(S(=O)(=O)Nc2ccc3c(c2)CCN(Cc2c[nH]c4cnccc24)CC3)cc1` [TCMDC-136797], the “% Inhibition” value amounted to -5.765%.

As to `CCCNCc1ccc(-c2ccc(CN(CCOC)C(=O)Cc3cccnc3)cc2)nc1` [TCMDC-141528], the “% Inhibition” value is reported as 108.8%.

Regarding `COc1cc(C(=O)NCCCN2CCN(c3cccc(Cl)c3)CC2)ccc1-c1nc2cc(Cl)c(F)cc2[nH]1` [TCMDC-140095], the “% Inhibition” value is -11.24%.

For `Cc1ccc2c(NC(=O)Nc3ccc(N(C)C)cc3)cc(C)nc2c1` [TCMDC-140144], the “% Inhibition” value is -85.96%.

As for `CCc1c(CCNCCCCCCNCCc2ccc(OC)cc2)ccc(OC)c1OC` [TCMDC-132050], the “% Inhibition” value was 110.1%.

With `CCC[C@@H]([C@@H](CC(C)C)C(=O)N[C@@H](CCCCNC(=O)c1ccccn1)C(=O)Nc1nccs1)N(O)C=O` [TCMDC-137550], the “% Inhibition” value was 43.83%.

Take `CCN(CC)C(=NC(=N)NCCCCCCNC(=N)N=C(Nc1ccc(Cl)cc1)N(CC)CC)Nc1ccc(Cl)cc1` [TCMDC-131807]: the “% Inhibition” value was determined as 113%.

As to `Cc1cc(NCCc2ccccc2)nc(/N=C(\N)Nc2cccc(Cl)c2)n1` [TCMDC-138364], the “% Inhibition” value stood at 54.32%.

Take `O=C(NC1CCN(Cc2ccccc2)CC1)c1csc2nc(-c3ccc(Cl)cc3)cn12` [TCMDC-133071]: the “% Inhibition” value worked out at -8.625%.

Consider `CCOC(=O)C(C(C)=O)C(c1ccccc1)C(C(C)=O)C(=O)OCC` (centres unmarked) [TCMDC-125515], for which the “% Inhibition” value is given as 28.08%.

For the molecule `Cn1nc(-c2ccc(NC(=O)Nc3cc(C(F)(F)F)ccc3F)c(F)c2)c2cnc(NCCCn3ccnc3)nc21` [TCMDC-141612], the “% Inhibition” value is recorded as 3.105%.

Consider `N#CCCN1CCN(Cc2cccc(-c3ccc(-c4nc5ccc(C(F)(F)F)cc5[nH]4)cc3)c2)CC1` [TCMDC-133844], for which the “% Inhibition” value was -10.1%.

`CCC(CC)(Cc1ccccc1)NC(=O)[C@H](Cc1ccc(OC)c(OC)c1)Nc1ccc(C#N)c2ccccc12` [TCMDC-136638]: the “% Inhibition” value amounted to 82.88%.

Regarding `Cc1nc2ccc3nc(NC(=O)c4ccno4)sc3c2s1` [TCMDC-124989], the “% Inhibition” value was -34.07%.

As for `CC1CCN(Cc2ccc(NC(=O)c3cc4ccc5cccnc5c4[nH]3)cc2)CC1` [TCMDC-125282], the “% Inhibition” value was -44.42%.

Regarding `C[C@@H](NC(=O)NC(CCN1CCC2(CC1)CN(S(C)(=O)=O)c1ccccc12)c1ccc(Cl)c(Cl)c1)c1ccccc1` (stereo partly drawn) [TCMDC-141767], the “% Inhibition” value is given as 25.06%.

In the case of `Fc1cccc(C=NNc2ccnc3ccccc23)c1` [TCMDC-142058], the “% Inhibition” value was -35.92%.

On to `O=C(NC1CCCCN(Cc2ccc3c(c2)OCCO3)C1)c1cc(-c2ccccc2F)cs1` (centres unmarked) [TCMDC-134517], for which the “% Inhibition” value is given as -15.69%.

For `COC(=O)Cn1c(C2CCN(CC3CCN(C(=O)/C=C/c4ccc(Cl)c(Cl)c4)CC3)CC2)nc2ccccc21` [TCMDC-140298], the “% Inhibition” value came to 2.762%.

Turning to `Cc1onc(-c2ccccc2)c1C(=O)Nc1nc(-c2ccccn2)nc2ccsc12` [TCMDC-135272], the “% Inhibition” value is reported as -61.64%.

As for `S=C(NN=Cc1ccccn1)Nc1ccc(Cl)c(Cl)c1` [TCMDC-125522], the “% Inhibition” value was determined as 102.5%.

In the case of `CN=C(NC)c1cccc(NC(=O)C=Cc2ccc(C=CC(=O)Nc3cccc(C(=NC)NC)c3)cc2)c1` [TCMDC-137213], the “% Inhibition” value was determined as 18.83%.

`Cc1nc(-c2ccc(-c3ccc(NC(=O)c4coc5ccc(N6CC(C)NC(C)C6)cc45)cc3)c(C)c2)no1` (stereo not drawn) [TCMDC-141309]: the “% Inhibition” value is reported as -4.933%.

With `Cc1ccc(F)c(OC2CCN(c3ccc(C(=O)NC4CC4)cn3)CC2)c1` [TCMDC-134036], the “% Inhibition” value is listed as 27.07%.

Turning to `O=C(Nc1ccc(-c2ccccc2)cc1)Nc1cccc(Cn2cnc(N3CCCNCC3)cc2=O)c1` [TCMDC-133363], the “% Inhibition” value was determined as -19.33%.

As for `COc1ccc2ncc(F)c([C@H](O)CN3CCC(NCc4ccc5c(c4)NC(=O)CS5)CC3)c2c1` [TCMDC-135827], the “% Inhibition” value was 14.82%.

As for `N#CCCN1CCN(Cc2cccc(-c3ccc(-c4nc5ccccc5[nH]4)cc3)c2)CC1` [TCMDC-133852], the “% Inhibition” value is on record as -22.87%.

For the molecule `CN(c1cc(NC(=O)c2ccc(F)cc2)ccn1)C1CCN(Cc2cccc(O)c2)CC1` [TCMDC-134966], the “% Inhibition” value was -19%.

In the case of `Cc1cc(NC(=O)Nc2ccc(C(C)(C)C)cc2)c2ccccc2n1` [TCMDC-139981], the “% Inhibition” value is listed as 63.23%.

As to `COc1cc(C)nc2ccc(NC(=O)COCC(=O)Nc3ccc4nc(C)cc(OC)c4c3)cc12` [TCMDC-139461], the “% Inhibition” value amounted to 62.71%.

With `Fc1ccc2[nH]c(-c3cccc(-c4cccc(CNCC5CCCO5)c4)c3)nc2c1.O=C(O)C(F)(F)F` (centres unmarked) [TCMDC-133091], the “% Inhibition” value is on record as -32.27%.

In the case of `CN(C)c1ccc(-c2csc(C(=O)NCC3CCN(Cc4ccc(C(C)(C)C)cc4)C3)c2)cc1` (centres unmarked) [TCMDC-134449], the “% Inhibition” value came out at 80.7%.

With `CCCc1cc(Cc2cnc(N)nc2N)cc(CCC)c1OCCCCC(=O)OCC` [TCMDC-137294], the “% Inhibition” value is reported as 0.6782%.

For `Cc1cc2nc(-c3cc(-c4cccc(NS(C)(=O)=O)c4)cnc3N)[nH]c2cc1C` [TCMDC-133558], the “% Inhibition” value was -28.88%.

Take `O=C(Nc1ccc(F)cc1)c1cnc(N2CCN(c3ccncc3)CC2)c(Cl)c1` [TCMDC-134599]: the “% Inhibition” value was 47.6%.

Regarding `CCN1CCCC(CNC(=O)/C(=C/C=C/c2cc3cc(Cl)c(Cl)cc3[nH]2)OC)C1` (centres unmarked) [TCMDC-139380], the “% Inhibition” value is -27.83%.

On to `COc1ccc(C2=[N+]([O-])c3ccccc3C2=O)cc1` [TCMDC-123940], for which the “% Inhibition” value is given as -13.17%.

For `CCc1cn2c3c(cc(C(=O)N[C@@H](Cc4ccccc4)[C@H](O)CNC4CC4)cc13)N(CC)S(=O)(=O)CC2` [TCMDC-135553], the “% Inhibition” value was determined as 73.35%.

For the molecule `Cc1cc(NC(=O)Nc2ccc3ncccc3c2)c2ccccc2n1` [TCMDC-139829], the “% Inhibition” value was -30.57%.

For `O=C(/C=C/c1ccc(Cl)c(Cl)c1)NCCCCCCN1CCCN(C(=O)Nc2ccc(F)c(Cl)c2)CC1` [TCMDC-135940], the “% Inhibition” value is 14.82%.

As for `Oc1ccc(CCNc2nc(NCCCOc3ccccc3-c3ccc(F)cc3)nc(N3CCNCC3)n2)cc1` [TCMDC-134135], the “% Inhibition” value worked out at 12.8%.

For the molecule `NC1CCN(c2nc(NCCCc3ccc(O)cc3)nc(NCc3ccccc3-c3ccccc3)n2)CC1` [TCMDC-133390], the “% Inhibition” value was 36.08%.

On to `O=c1cc(NCCCNCc2cc3ccccc3s2)[nH]c2ccccc12` [TCMDC-140234], for which the “% Inhibition” value was -96.03%.

Take `COc1ccc2nccc([C@@H](O)CN3CCC(NCc4cc5cccc(OCc6ccccc6)c5[nH]4)CC3)c2c1` [TCMDC-141117]: the “% Inhibition” value is given as 10.73%.

For the molecule `CN1CCN(C(C(=O)NCc2cc(Cl)cc(Cl)c2)c2ccccc2-c2ccsc2)CC1` (centres unmarked) [TCMDC-135388], the “% Inhibition” value came to 68.05%.

With `Cc1ccccc1CCNC(=O)c1ccc(N2CCN(c3ccncc3)CC2)nc1` [TCMDC-134588], the “% Inhibition” value is reported as 6.86%.

For `O=C(N[C@H]1CCN(CCc2ccc(O[C@H]3CCNC3)cc2)C1)c1ccc(Cl)c(Cl)c1` [TCMDC-141066], the “% Inhibition” value was found to be 34.25%.

As for `COc1cccc(-c2cccc(CNC3CCN(CC4Cn5c(=O)ccc6ccc(F)c4c65)CC3)c2)c1` (stereo not drawn) [TCMDC-134412], the “% Inhibition” value is given as 5.028%.

In the case of `Cc1cc(NC2CCCC2)nc(Nc2ccccc2F)n1` [TCMDC-133463], the “% Inhibition” value worked out at -1.86%.

In the case of `CCOC(=O)c1ccc(NC(=O)Nc2ccc(-c3ccc(-c4nc5ccccc5[nH]4)cc3)cc2)cc1` [TCMDC-133265], the “% Inhibition” value was found to be -0.3523%.

`Cc1cc(C(F)(F)F)nn1-c1ccc(NC(=O)c2ccco2)cc1` [TCMDC-124896]: the “% Inhibition” value is 9.865%.

Take `COc1cc(NC(=O)c2sc(-c3ccc(Cl)cc3)cc2NC(=O)CN2CC[C@@H](O)C2)ccc1OCCN1CCCC1` [TCMDC-135380]: the “% Inhibition” value stood at 114.3%.

For the molecule `CC(CNC(=O)[C@H]1CNCCN1C(=O)CCCc1ccccc1)c1ccccc1` (stereo partly drawn) [TCMDC-141268], the “% Inhibition” value is on record as 55.69%.

As to `CCc1c[nH]c2c(N3CCCS3(=O)=O)cc(C(=O)N[C@@H](Cc3ccccc3)[C@H](O)CNC(C)(C)c3cccc(C(F)(F)F)c3)cc12` [TCMDC-135172], the “% Inhibition” value was 20.21%.

For the molecule `CCCCn1c(Sc2ccc(C#N)c([N+](=O)[O-])c2)nnc1-c1cccc(Cl)c1` [TCMDC-135579], the “% Inhibition” value stood at 86.95%.

In the case of `COc1ccc2nccc([C@@H](O)CN3CCC(NC(=O)/C=C/c4ccc(Cl)c(C(F)(F)F)c4)CC3)c2c1` [TCMDC-141110], the “% Inhibition” value is reported as -13.82%.

`FC(F)(F)c1ccc2[nH]c(-c3ccc(-c4cccc(CNCC5CCCO5)c4)cc3)nc2c1.O=C(O)C(F)(F)F` (stereo not drawn) [TCMDC-133095]: the “% Inhibition” value was -18.46%.

Take `CC(=O)Nc1cccc(C(=O)Nc2ccc(-c3ccc(-c4nc5cccc(C)c5[nH]4)s3)cc2)c1` [TCMDC-132143]: the “% Inhibition” value came to -2.133%.

With `CCN(CC)CCN(Cc1ccc(-c2ccc(C(F)(F)F)cc2)cc1)C(=O)CN1C(CCc2cccc(F)c2F)=NS(=O)(=O)c2ccccc21` [TCMDC-141806], the “% Inhibition” value turned out to be 67.96%.

As for `COc1ccc2nccc(N(C)CC3(O)CCC(NCc4ccc5c(n4)NC(=O)CS5)CC3)c2n1` (centres unmarked) [TCMDC-134496], the “% Inhibition” value was 10.91%.

Regarding `COc1c(CN2CCOCC2)cccc1-c1cc2c(-c3ccc(C(=O)O)c(C(C)C)c3)ccnc2[nH]1` [TCMDC-135049], the “% Inhibition” value amounted to -0.2517%.

`Cc1cccc2nc(-c3ccc(-c4ccc(NC(=O)C(C)CN5CCN(C)CC5)cc4)s3)[nH]c12` (centres unmarked) [TCMDC-137154]: the “% Inhibition” value is listed as -22.77%.

The record behind these values is article PMC4552634, “A New Set of Chemical Starting Points with Plasmodium falciparum Transmission-Blocking Potential for Antimalarial Drug Discovery” (PLoS ONE, 2015).
